Publication PMC5540273 (PLoS ONE, 2017)

Tests used:
Conditions in all cases: concentration: 1 μM, replicates: in singlicate; n = 1
NEK11 = tested on: NEK11
NEK1 = tested on: NEK1
NEK2 = tested on: NEK2
NEK3 = tested on: NEK3
NEK4 = tested on: NEK4
NEK5 = tested on: NEK5
NEK6 = tested on: NEK6
NEK7 = tested on: NEK7
NEK9 = tested on: NEK9
NIK = tested on: T1, NIK
T1 construct: gene MAP3K14

NIM1 = tested on: T2, NIM1
T2 construct: gene MGC42105

NLK = tested on: NLK
OSR1 = tested on: T3, OSR1
T3 construct: gene OXSR1

PAK1 = tested on: PAK1
PAK2 = tested on: PAK2
PAK3 = tested on: PAK3
PAK4 = tested on: PAK4
PAK6 = tested on: PAK6
PAK7 = tested on: PAK7
PCTK1 = tested on: T4, PCTK1
T4 construct: gene CDK16
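Further: KINOMEscan kinase panel screen.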

Compound	%Inh (NEK11) [%]	%Inh (NEK1) [%]	%Inh (NEK2) [%]	%Inh (NEK3) [%]	%Inh (NEK4) [%]	%Inh (NEK5) [%]	%Inh (NEK6) [%]	%Inh (NEK7) [%]	%Inh (NEK9) [%]	%Inh (NIK) [%]	%Inh (NIM1) [%]	%Inh (NLK) [%]	%Inh (OSR1) [%]	%Inh (PAK1) [%]	%Inh (PAK2) [%]	%Inh (PAK3) [%]	%Inh (PAK4) [%]	%Inh (PAK6) [%]	%Inh (PAK7) [%]	%Inh (PCTK1) [%]
CCCCc1nn2ncccc2c1-c1ccnc(Nc2ccc(N3CCN(C)CC3)cc2)n1 [GW684941]	62	0	53	9	14	0	0	0	0	11	47	54	12	23	0	0	0	48	1	26
COc1cc(Nc2nccc(N3CCC(NC(=O)c4cc5ccccc5s4)C3)n2)cc(OC)c1OC (centres unmarked) [GSK1379760]	0	35	26	11	13	99.5	27	37	31	4	6	0	2	4	2	9	0	0	0	0
CN1CCN(CCCNc2nccc(-c3c(-c4ccc(F)cc4)nn4cc(C(F)(F)F)ccc34)n2)CC1 [GW621581]	14	0	14	0	0	0	0	11	0	18	0	55	6	8	7	30	0	0	0	0
O=C(Nc1n[nH]c2nc(-c3ccc(O)cc3)ccc12)C1CC1 [SB-710363]	0	0	3	17	2	0	0	12	0	2	0	92.1	0	0	72	0	0	0	11	61
Cc1ccc(F)c(C(=O)Nc2cccc(-c3nn4ccccc4c3-c3ccnc(Nc4cccc(F)c4)n3)c2)c1F [GSK361061]	0	0	0	8	18	12	9	14	16	5	0	77	100	4	21	42	3	0	14	0
COc1cc2c(cc1OCCN1CCNCC1)ncc1c3ccc(C#N)cc3[nH]c21	7	0	41	29	100	0	15	0	0	65	66	0	20	0	4	0	0	8	0	16
FC(F)(F)c1ccc(/C=C/c2cncnc2Nc2ccc3[nH]c(Cc4ccccc4)nc3c2)cc1 [GW709199]	9	0	0	30	0	23	13	0	2	0	0	9	0	4	16	0	0	0	0	0
Cn1cc(-c2[nH]c3cc(NC(=O)[C@H](N)C4CCCCC4)cc4c3c2C=NNC4=O)cn1	89	70	21	32	0	54	2	0	11	3	96.8	0	17	27	25	83	99.5	99.2	97.9	8
COC(=O)Nc1nc2ccc(Oc3ccc(NC(=O)Nc4cc(C(F)(F)F)ccc4F)cc3)cc2n1C.Cl [GW692089]	25	0	0	0	0	0	0	0	0	27	32	8	0	0	0	6	0	0	0	0
COc1cc(Nc2ncc3c(C)nc(-c4cc5ccccc5[nH]4)n3n2)cc(OC)c1OC [GW869516]	86	16	70	89	41	99	99.6	99.7	90	0	0	0	0	5	22	69	33	23	28	0
